Test results: paper PMC4552634, “A New Set of Chemical Starting Points with Plasmodium falciparum Transmission-Blocking Potential for Antimalarial Drug Discovery” (PLoS ONE, 2015)
Among all 13,000 compounds or so, about 3,200 (25%) showed an effect of 50% or more. This is one part of the list.

The compounds below were run on P. falciparum stage V gametocytes. Details: 48 h, 5 µM; inhibitor.
Design: BacTiter-Glo ATP luminescence viability of purified stage V gametocytes in 384-well plates, per cent inhibition versus DMSO

SMILES | % Inhibition [%]
CC(=O)N1CCC(C(=O)Nc2ccc(-c3cccc(-c4nc5ccc(C(F)(F)F)cc5[nH]4)c3)cc2)CC1 [TCMDC-132166] | -13.72
O=C(/C=C/c1cc([N+](=O)[O-])ccc1Cl)N1CCC(CCN2CCC(c3c[nH]c4ccccc34)CC2)CC1 [TCMDC-139911] | 95.76
CCc1ccc(Cc2cnc3nc(N)nc(N)c3c2C)cc1 [TCMDC-137686] | 14.74
CC(Nc1ncc(-c2ccsc2)c(-c2nccs2)n1)c1ccc2c(c1)OCCO2 (stereo not drawn) [TCMDC-125367] | -15.14
O=[N+]([O-])c1cccc(Nc2cncc(-c3ccc(CO)cc3)c2)c1 [TCMDC-136670] | 46.28
O=C(N[C@@H](CC1CCCCC1)C(=O)NCCN1CCCC1)c1ccc(O)c(-c2cccc(C(F)(F)F)c2)c1 [TCMDC-140811] | 39
CS(=O)(=O)CCNCc1cccc(-c2ccc3c(Nc4ccc(Oc5ccccc5)cc4)ccnc3c2)c1 [TCMDC-138477] | 27.24
CCn1c(-c2nonc2N)nc2cnc(Oc3cccc(NC(=O)c4ccc(OCCN5CCCC5)cc4)c3)cc21 [TCMDC-135776] | 8.365
COCCn1c(-c2cccc(Cl)c2)nn(-c2ccc([N+](=O)[O-])cc2C#N)c1=S [TCMDC-134719] | 95.24
CCc1ccccc1-c1csc(C(=O)NCC2CCN(Cc3ccc(C(C)(C)C)cc3)C2)c1 (stereo not drawn) [TCMDC-134448] | 91.94
COc1cccc(CNC[C@@H](O)[C@H](Cc2ccccc2)NC(=O)c2cc(OC(C)C)cc(N3CCCCS3(=O)=O)c2)c1 [TCMDC-134522] | -6.565
COc1ccc(CN(C)CCCc2ccc(NC(=O)c3cc4ccccc4[nH]3)cc2)cc1OC [TCMDC-131855] | -11.14
O=C(Nc1ccc(-c2csc(-c3nc4ccccc4[nH]3)c2)cc1)Nc1ccc(Cl)c(Cl)c1 [TCMDC-133271] | -42.33
CN1CCCN(Cc2cccc(-c3ccc(CNC(=O)c4cccc(Cl)c4)c(F)c3)c2)CC1 [TCMDC-133370] | 8.787
N#Cc1ccc(-c2ccc(C(=O)NCCCCN3CCC(c4cn(CCCO)c5ccccc45)CC3)cc2)cc1 [TCMDC-138837] | -51.57
N#Cc1cccc(C(=O)Nc2ccc(-c3ccc(CN4CCCC4)cc3)cc2)c1 [TCMDC-132596] | 64.33
CC[C@H]1CN2CC[C@H]1C[C@H]2[C@H](O)c1cc(N2CCCC(C(=O)N(CC)CC)C2)nc2ccc(OC)cc12 (stereo partly drawn) [TCMDC-141434] | 46.24
Nc1oc2c(CN3CCCCCC3)c(O)ccc2c(=O)c1-c1nc2ccccc2s1 [TCMDC-124554] | -27.76
CC(C)=C(C(=O)OCc1ccccc1)N1C(=O)[C@@H](NC(c2ccccc2)(c2ccccc2)c2ccccc2)[C@H]1[S+]([O-])CC(=O)OC(C)(C)C (stereo partly drawn) [TCMDC-139078] | -23.33
COc1ccc(N2CCN(CCCC/C=C/c3ccc(NC(=O)c4cc(Cl)cc(Cl)c4)cc3)CC2)c(OC)c1 [TCMDC-138219] | 10.07
CC(=NN=C(N)N)c1ccc2c(ccc3ccccc32)c1 [TCMDC-137669] | 96.96

SMILES | % Inhibition [%]
O=C(CCn1c2ccccc2c2ccccc21)NN=Cc1ccco1 [TCMDC-125735] | -6.333
CCN(CC)c1ccc(C=CC(=O)NCCN2CCC(N(C)C3CCCCC3C)CC2)cc1 (stereo not drawn) [TCMDC-124445] | -34.59
S=C(Nc1ccc(Cl)cc1)Nc1ccc(Nc2ccccc2)cc1 [TCMDC-123954] | -65.82
Cn1cncc1C(=O)Nc1cccc(-c2ccc(-c3nc4ccc(C(F)(F)F)cc4[nH]3)cc2)c1 [TCMDC-137064] | -23.15
CCOC(=O)c1cnc2c(C(F)(F)F)cccc2c1Nc1ccc(O)cc1 [TCMDC-125649] | -55.53
CO/C(=C\C=C\c1cc2cc(Cl)c(Cl)cc2[nH]1)C(=O)NCCCN1CCN(c2cccc(CCO)c2)CC1 [TCMDC-139549] | -37.75
CC(C)Cn1ncc2c3c(N)nc(N)nc3ccc21 [TCMDC-137970] | 3.163
O=C(Nc1ccc(Cl)cc1)c1ccc(S(=O)(=O)NCC2CCN(CC3CCCCC3)CC2)cc1 [TCMDC-132808] | 84.19
OCCN1CCN(Cc2cccc(-c3ccc(-c4nc5ccc(C(F)(F)F)cc5[nH]4)cc3)c2)CC1 [TCMDC-133031] | 3.481
Cc1[nH]c(C)c(-c2ccc(Oc3ccc(O)cc3)cc2)c(=O)c1Cl [TCMDC-136135] | -17.77
CN1CCCN(Cc2ccc(-c3cccc(NC(=O)c4cccc(Cl)c4)c3)cc2)CC1 [TCMDC-132641] | 27.52
CCCc1c(C(=O)OCC)c2cc(O)ccc2n1-c1ccc(OC)cc1 [TCMDC-125126] | -66.75
O=C(NCCN1CCC(c2ncc(-c3ccccc3)o2)CC1)c1ccc(NC(=O)c2ccc(Cl)cc2)cc1 [TCMDC-138483] | -8.107
Cn1cncc1C(=O)Nc1ccc(-c2cccc(-c3nc4ccc(C(F)(F)F)cc4[nH]3)c2)cc1 [TCMDC-137062] | -23.24
CN1CCN(Cc2cc(NC(=O)c3ccc(-c4ccc(Cl)cc4Cl)cc3)ccc2-c2ccccc2)CC1 [TCMDC-138839] | 21.61
O=C(C=Cc1cccs1)N(CCCn1ccnc1)c1nc2ccc(F)cc2s1 [TCMDC-124928] | 96.26
COc1cc(NC(=O)c2sc(-c3ccc(Cl)cc3)cc2NC(=O)c2cccc(N(C)C)c2)ccc1OCCN1CCCC1 [TCMDC-135403] | 72.06
CCC(C)NCCC(c1ccccc1)c1ccccc1O (stereo not drawn) [TCMDC-125727] | 32.82
Oc1cccc(-c2nc(-c3ccccc3)c(-c3ccc4oc5ccc(-c6[nH]c(-c7cccc(O)c7)nc6-c6ccccc6)cc5c4c3)[nH]2)c1 [TCMDC-124223] | 14.59
CC1CN(c2ncc(-c3ccc(CNC4Cc5ccccc5C4)cc3)cn2)CC(C)N1 (stereo not drawn) [TCMDC-133769] | 77.63
COc1cc(/C=C/C(=O)NCC(CCNc2cc(=O)c3ccccc3[nH]2)NCc2cc(Br)cc(Br)c2)cc(OC)c1 (stereo not drawn) [TCMDC-140217] | -26.95

SMILES | % Inhibition [%]
CC(C)c1ccc(C=CC(=O)N2CCC(CCN3CCC(c4c[nH]c5ccccc45)CC3)CC2)cc1 [TCMDC-139942] | 110.7
CC[C@@H]([C@@H](CC(C)C)C(=O)N[C@@H](CCCCNC(=O)OCc1ccccc1)C(=O)Nc1ccccn1)N(O)C=O [TCMDC-137163] | 20.28
CN1CCC(NCc2ccc(-c3ccc(S(=O)(=O)NCc4ccccc4)cc3)cc2)CC1 [TCMDC-132227] | 101.8
O=C(NCc1cccs1)[C@H](Cc1ccccc1)Nc1ccnc(NCCc2ccc(F)cc2)n1 [TCMDC-134825] | 42.49
CN(C)CCOc1ccc2c(c1)OC(C)(C)C=C2c1cccc2ccccc12 [TCMDC-131402] | -10.44
O=C(Cn1c(CCc2cccc(F)c2F)cc(=O)c2ccccc21)N(CCN1CCCCC1)Cc1ccc(-c2ccc(C(F)(F)F)cc2)cc1 [TCMDC-141142] | -28.19
CC(C)C1CCc2nc(N)nc(N)c2C1 (stereo not drawn) [TCMDC-137947] | 0.4281
CC[C@@H]([C@@H](Cc1cc2ccccc2s1)C(=O)N[C@@H](CCCCNC(=O)OCc1ccccc1)C(=O)Nc1ccccn1)N(O)C=O [TCMDC-138086] | 8.625
CC(=O)Nc1cccc(CN(Cc2ccc(-c3ccc(CNCc4cccnc4)cn3)cc2)C(=O)Cc2cccnc2)c1 [TCMDC-141604] | -7.365
COc1ccccc1N1CCN(C(C(=O)NCc2ccc(C)cc2)c2ccc(C)cc2)CC1 (stereo not drawn) [TCMDC-135501] | -5.21
Nc1nc(N)c2c(ccc3nn(Cc4ccccc4)cc32)n1 [TCMDC-137757] | -1.825
O=C(NCCCCN1CCC2c3cccc(O)c3CCC21)c1ccc(-c2ccccc2)cc1 (stereo not drawn) [TCMDC-139086] | 3.232
O=C(Nc1cccc(-c2cccc(-c3nc4ccc(C(F)(F)F)cc4[nH]3)c2)c1)Nc1ccc(F)c(F)c1F [TCMDC-133229] | 80.27
CN1CCN(CCCN(Cc2cccc(-c3cccc(CNC4CCCC4)c3)c2)C(=O)/C=C/c2ccccc2)CC1 [TCMDC-140543] | 105.2
COc1cccc(C(=O)NCCc2cccc(Cl)c2)c1OCc1ccccc1 [TCMDC-141235] | -13.17
Cn1c(N)c(C(=O)CSc2nnc(-c3cccs3)n2Cc2ccccc2)c(=O)n(C)c1=O [TCMDC-124496] | -5.537
O=C(NC1CCC(CN2CCC(c3c[nH]c4ccccc34)CC2)CC1)c1csc(-c2cccc(Cl)c2Cl)n1 (stereo not drawn) [TCMDC-140351] | -28.23
OC1CCN(c2cc(-c3ccccn3)nc(-c3ccccn3)n2)CC1 [TCMDC-123786] | 41.56
O=C(Nc1ccc(-c2nc3ccccc3[nH]2)cc1)c1cccc(S(=O)(=O)N2CCOCC2)c1 [TCMDC-125263] | -3.664
COc1cccc(CNCC(C)(C)c2nc(-c3ccc(Cl)c(O)c3)c(-c3ccncc3)[nH]2)c1 [TCMDC-140687] | -54.89
O=C(NC1CCN(Cc2ccc(O)cc2)CC1)c1ccc(Cl)c(Cl)c1 [TCMDC-141735] | 18.11
